Test results published in PubChem BioAssay AID778 (Sanford-Burnham Center for Chemical Genomics, 2007).
Hit rate of the full screen: of about 96,000 compounds, about 20,000 (21%) were called active. Not all results are given here. Values without a mark were called inactive.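 Rule for the calls: active = CYP2C19 inhibition above a set limit at 5 µM in the primary screen (cut at about 50% in these data); inactive = the rest.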

Biological target: Cytochrome P450 2C19 (Homo sapiens) (UniProt P33261)
Assay: blockers of cytochrome P450 2C19 activity – biochemical, luminescence, ADME assay, primary screen (AID 778);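 note: plate controls were negative control wells for no effect and 2.5 mM tranylcypromine positive control for full effect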
Conditions: CYP2C19 Supersomes, luciferin-H EGE luminescence, 30 min; at 5 µM; stronger effect = higher value

Sequence of Cytochrome P450 2C19 (Homo sapiens) (P33261 whole entry, looked up): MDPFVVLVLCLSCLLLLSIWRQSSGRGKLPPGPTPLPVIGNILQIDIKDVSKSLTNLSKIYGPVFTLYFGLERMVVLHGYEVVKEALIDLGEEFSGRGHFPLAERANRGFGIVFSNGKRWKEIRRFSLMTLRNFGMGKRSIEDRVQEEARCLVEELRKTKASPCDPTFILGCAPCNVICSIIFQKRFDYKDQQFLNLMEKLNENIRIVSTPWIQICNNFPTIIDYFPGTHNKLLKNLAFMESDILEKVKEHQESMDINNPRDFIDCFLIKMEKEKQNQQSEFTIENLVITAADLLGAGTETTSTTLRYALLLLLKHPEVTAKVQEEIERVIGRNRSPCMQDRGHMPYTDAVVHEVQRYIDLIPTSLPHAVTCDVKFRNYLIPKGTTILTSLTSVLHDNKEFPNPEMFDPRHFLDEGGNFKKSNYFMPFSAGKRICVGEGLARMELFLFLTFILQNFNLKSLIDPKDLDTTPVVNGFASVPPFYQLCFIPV

| SMILES | inhibition |
| --- | --- |
| O=C(CN1CCN(S(=O)(=O)c2ccc3ccccc3c2)CC1)NC(=O)NC1CCCCC1 | 73.3% (active) |
| O=C(Nc1ccccc1N1CCCCC1)c1cccc(F)c1 | 19% |
| COc1cc(OC)cc(C(=O)NCCSCc2ccco2)c1 | 35% |
| O=c1c2[nH]c3ccc(Cl)cc3c2ncn1Cc1ccccn1 | 10.9% |
| CCOC(=O)c1csc(NC(=O)c2ccc(S(=O)(=O)N3CCCC3)cc2)n1 | -7% |
| CCN(c1ccc2c(c1)OCO2)S(=O)(=O)c1cc(Br)cc2c1N(C(=O)C1CC1)CC2 | 51.5% (active) |
| O=C(O)c1ccc(NS(=O)(=O)c2cccc3nsnc23)cc1 | 2% |
| O=C(CN1CCN(S(=O)(=O)c2ccc(F)cc2)CC1)Nc1ccccc1F | 57.1% (active) |
| CC1CCN(c2nc3c(c(=O)[nH]c(=O)n3C)n2CCCc2ccccc2)CC1 | 18.4% |
| CCOc1c2ccc(C(=O)NC3CCCc4ccccc43)cc2nn1CC (stereo not drawn) | 29.9% |
| CCC1CCCCN1CCNS(=O)(=O)c1ccc2c(c1)CCN2C(C)=O (stereo not drawn) | -3.7% |
| O=C(Nc1ccc(-n2ccnc2P(=O)(O)c2ccccc2)cc1)c1ccccc1Br | 96.9% (active) |
| Cc1nc2ccccc2c2oc(C(=O)NCC3CCCO3)cc12 (stereo not drawn) | -8.4% |
| Cc1ccc(SCCC(=O)OCC(=O)Nc2ncc(Cl)cc2Cl)cc1 | 24% |
| O=C1c2ccccc2C(=O)N1Cc1cc(-c2ccccc2Cl)no1 | 37.2% |
| O=S1(=O)CCN2C(=N1)SC1=C2CCN(Cc2ccccc2)C1 | 48.1% |
| O=C1Nc2ccc(Br)cc2/C1=N/N=C/C1=C(N2CCOCC2)C(=C\c2ccccc2)/CC1 | -1.8% |
| COc1ccc(NC(=O)Cn2c(-c3ccc(OC)cc3)cn(-c3ccc(C)cc3)c2=O)cc1 | -4.3% |
| O=C(Nc1ccc(Cl)cn1)c1cnn2cccnc12 | 0.1% |
| COC(=O)CSc1snnc1-c1ccc(Cl)c(Cl)c1 | 44.8% |
| CC(C)(C)c1cc2cccnc2n1Cc1cccc(F)c1 | 14.8% |
| COc1cccc(C2/C(=C(/O)c3ccncc3)C(=O)C(=O)N2CCCN(C)C)c1 (stereo not drawn) | -12.6% |
| CC1CCCN(Cc2nc3c(c(=O)n(C)c(=O)n3C)n2CC(=O)c2ccccc2)C1 (stereo not drawn) | 15.6% |

| SMILES | inhibition |
| --- | --- |
| O=C1CCCC(O)=C1C=NCCc1ccccc1 | 12.8% |
| Cc1ccc(NC2(C#N)C(=O)Nc3ccccc32)cc1 (stereo not drawn) | 60.3% (active) |
| CCc1nnc(NS(=O)(=O)c2ccc(NS(=O)(=O)c3ccccc3)cc2)s1 | -6.3% |
| O=C(Cc1ncc(C(F)(F)F)cc1Cl)Nc1cccc(Br)c1 | 55.7% (active) |
| CCc1nc(C)cn1S(=O)(=O)c1cc(OC)c(C)cc1C | 45.7% |
| COc1ccc(C(=O)Nc2ccc(CN3CCOCC3)cc2)cc1 | 16.2% |
| O=S(=O)(NCc1ccccc1Cl)c1cnc[nH]1 | 22.3% |
| CCCc1cc(=O)[nH]c(SCc2ccc(C#N)cc2)n1 | 65.1% (active) |
| CCCCN(C)C(=O)C1CCN(Cc2ccccn2)CC1 | -6.2% |
| Cc1cccc(NC(=O)CN2C(=O)CNC2=O)c1 | -10.1% |
| Cc1ccc(C2C(C#N)C(C#N)N3CCCN23)cc1 (stereo not drawn) | -7.9% |
| CCC(=NC1CC(C)(C)NC(C)(C)C1)C1=C(O)CC(C)(C)CC1=O | 3.6% |
| N=c1c2c(-c3ccccc3)c(-c3ccccc3)oc2ncn1Cc1ccco1 | 19.1% |
| Fc1ccccc1COc1ccccc1CNCc1ccncc1 | 96.3% (active) |
| CCCn1c(SCC(N)=O)nnc1C(C)C | -9.9% |
| CS(=O)(=O)N1CCN(c2cccc(Cl)n2)CC1 | 46.3% |
| Cc1ccc2nc(Nc3ccccc3O)nc(-c3ccccc3)c2c1 | 10.3% |
| COc1cccc(NC(=O)C2c3cc(OC)c(OC)cc3C(=O)N(C)C2c2cccnc2)c1 (stereo not drawn) | 50.1% (active) |
| O=C(O)CN1C(=O)CC(Cc2ccccc2)C1=O (stereo not drawn) | -1% |
| Cc1cccc(NC(=O)C2CCN(S(=O)(=O)c3cccc4cccnc34)CC2)c1 | 40.7% |
| CSc1nc2nc3c(c(=O)n2[nH]1)CCC3 | 4.1% |
| Cc1ccc(N2C(=O)CC(Sc3ncn[nH]3)C2=O)cc1 (stereo not drawn) | 5.4% |
| CCn1c(=N)c(C(=O)NCCCOC)cc2c(=O)n3cccc(C)c3nc21 | -9.8% |

| SMILES | inhibition |
| --- | --- |
| Cc1ccc2c(c1)C(O)(CC(=O)c1cccnc1)C(=O)N2 (stereo not drawn) | 10.2% |
| CCc1c(C)sc(NC(=O)c2cccs2)c1C(N)=O | 84.1% (active) |
| COc1ccccc1Nc1nc(N)nc(CN(C)C2CCCCC2)n1 | -23.9% |
| CN1C(=O)c2ccc(NC(=O)C3CCCCC3)cc2C1=O | -0.4% |
| CCOC(=O)c1ccc(NC(=O)Cn2nnc(-c3ccc(C)cc3)n2)cc1 | 8.5% |
| Cc1nnc(SCC(=O)NC2CCCC2)s1 | 19.1% |
| COC(=O)c1ccc(C2C(Oc3ccccc3C)C(=O)N2CCc2ccc(OC)c(OC)c2)cc1 (stereo not drawn) | 65.2% (active) |
| O=C(O)c1ccc(-n2cccc2)cc1O | 5.6% |
| COc1ccc(/C(O)=C2/C(=O)C(=O)N(c3nc(C)c(C)s3)C2c2ccco2)cc1 (stereo not drawn) | 58.8% (active) |
| O=C(CSc1nnc(-c2ccoc2)o1)N1CCOCC1 | -14.6% |
| CC(C)C(c1nnnn1Cc1ccccc1)N1CCC(C(N)=O)CC1 (stereo not drawn) | 10% |
| Cc1ccc(-c2noc(CSc3nnc(-c4ccncc4)n3-c3ccc(F)cc3)n2)cc1 | 58.3% (active) |
| CN1OC(COC(=O)c2ccc(Cl)cc2)CC1c1ccccc1 (stereo not drawn) | 74.5% (active) |
| Cn1c(=O)oc2cc(S(=O)(=O)N3CCC(C(=O)Nc4ccc(OC(F)(F)F)cc4)CC3)ccc21 | 30.4% |
| COC(=O)c1ccc2c(c1)S(=O)(=O)NC(=NCCCN1CCOCC1)S2 | 6.8% |
| Cc1ccc(Cl)cc1NC(=O)COC(=O)C1CCCCC1 | 32.1% |
| COc1ccc(NC(=O)Cn2c(=O)n(Cc3ccco3)c(=O)c3ccccc32)cc1 | 15.9% |
| O=C(/C=C/Sc1ncn[nH]1)c1ccc(Cl)cc1 | 38.2% |
| CSc1ccc(C#N)cc1NC(=O)c1ccc(Cl)cc1 | 3% |
| O=C(Nc1nc(-c2ccc3c(c2)OCO3)cs1)c1ccncc1 | 63.2% (active) |
| CN(C)Cc1c(O)ccc2occ(C(O)c3ccccc3)c12 (stereo not drawn) | 70.5% (active) |
| COc1ccc2occ(C(=O)c3ccc(N=C(C)N(C)C)cc3)c2c1 | 30.2% |
